In PubChem BioAssay AID1159580 (chemical genetic matrix, 2015):
Several values for one entry are separate records, joined by “and”; a condition that tells them apart may be missing. Equal entries are not always repeated. Screen size: about 5,500 compounds; about 2,000 (36%) were called active. Roughly 18% stayed inconclusive and do not appear here. Cut-off read from the data, not from the text of the source: active = normalized growth mostly below about 0.91 (no sharp cut-off); inconclusive = no clear call, values can overlap the other calls; inactive = mostly above about 0.92. Some of the results follow.

Assay: chemical genetic growth profiling, strain panel (AID 1159580);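 note: tested at 20 µM; growth read once vehicle control cultures reached saturation at 30 °C; 1 = growth at the plate median or of vehicle wells; lower values mean less growth of the strain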
Settings: S. cerevisiae deletion strains, growth OD

Measured: normalized growth

N#CC(O[C@@H]1O[C@H](CO[C@@H]2O[C@H](CO)[C@@H](O)[C@H](O)[C@H]2O)[C@@H](O)[C@H](O)[C@H]1O)c1ccccc1 (some centres not stated)
inactive: locus YAL013W, strain DEP1, stronger effect = lower value 1 | locus YAL021C, strain ccr4, stronger effect = lower value 0.965 | locus YAL026C, strain drs2, stronger effect = lower value 0.99 | locus YAL030W, strain snc1, stronger effect = lower value 0.986 | locus YBL061C, strain skt5, stronger effect = lower value 0.97 | locus YBR009C, strain hhf1, stronger effect = lower value 0.987 | locus YBR021W, strain FUR4, stronger effect = lower value 0.986 | locus YBR023C, strain chs3, stronger effect = lower value 0.979 | locus YBR171W, strain sec66, stronger effect = lower value 0.975 | locus YBR229C, strain ROT2, stronger effect = lower value 0.993 | locus YBR231C, strain swc5, stronger effect = lower value 0.981 | locus YBR279W, strain paf1, stronger effect = lower value 0.981 | locus YCL011C, strain gbp2, stronger effect = lower value 0.986 | locus YCL016C, strain dcc1, stronger effect = lower value 0.983 | locus YCL029C, strain bik1, stronger effect = lower value 1 | locus YCL061C, strain MRC1, stronger effect = lower value 0.99 | locus YCL069W, strain vba3, stronger effect = lower value 0.988 | locus YCR088W, strain abp1, stronger effect = lower value 0.975 | locus YDL005C, strain med2, stronger effect = lower value 0.967 | locus YDL035C, strain GPR1, stronger effect = lower value 1.01 | locus YDL040C, strain nat1, stronger effect = lower value 0.976 | locus YDL074C, strain BRE1, stronger effect = lower value 1.01 | locus YDL101C, strain DUN1, stronger effect = lower value 1 | locus YDL185W, strain tfp1, stronger effect = lower value 0.975 | locus YDL192W, strain arf1, stronger effect = lower value 0.998 | locus YDR001C, strain nth1, stronger effect = lower value 0.988 | locus YDR069C, strain doa4, stronger effect = lower value 0.975 | locus YDR101C, strain arx1, stronger effect = lower value 0.995 | locus YDR137W, strain rgp1, stronger effect = lower value 1.01 | locus YDR150W, strain NUM1, stronger effect = lower value 1.01 | locus YDR159W, strain sac3, stronger effect = lower value 0.961 | locus YDR162C, strain NBP2, stronger effect = lower value 1.04 | locus YDR195W, strain ref2 0.945 | locus YDR297W, strain sur2, stronger effect = lower value 0.992 | locus YDR318W, strain mcm21, stronger effect = lower value 1 | locus YDR334W, strain swr1, stronger effect = lower value 0.984 | locus YDR335W, strain msn5, stronger effect = lower value 0.988 | locus YDR388W, stronger effect = lower value 0.991 | locus YDR392W, strain spt3, stronger effect = lower value 0.974 | locus YDR502C, strain sam2, stronger effect = lower value 1.02 | locus YEL003W, strain gim4, stronger effect = lower value 0.99 | locus YEL037C, strain rad23, stronger effect = lower value 0.982 | locus YEL061C, strain CIN8 (second series), stronger effect = lower value 0.991 | locus YEL061C, strain CIN8, stronger effect = lower value 1 | locus YER015W, strain faa2, stronger effect = lower value 0.987 | locus YER016W, strain bim1, stronger effect = lower value 0.977 | locus YER110C, stronger effect = lower value 0.996 | locus YER111C, strain swi4, stronger effect = lower value 0.982 | locus YER155C, strain BEM2 (second series), stronger effect = lower value 0.966 | locus YER155C, strain BEM2, stronger effect = lower value 0.992 | locus YER167W, strain BCK2, stronger effect = lower value 1 | locus YFR010W, strain ubp6, stronger effect = lower value 0.977 | locus YGL078C, strain dbp3, stronger effect = lower value 0.989 | locus YGL086W, strain mad1, stronger effect = lower value 0.995 | locus YGL167C, strain pmr1, stronger effect = lower value 0.98 | locus YGL173C, strain kem1, stronger effect = lower value 0.963 | locus YGL227W, strain vid30, stronger effect = lower value 0.97 | locus YGL240W, strain doc1, stronger effect = lower value 0.971 | locus YGL248W, strain PDE1, stronger effect = lower value 1.05 | locus YGL253W, strain hxk2, stronger effect = lower value 0.985 | locus YGR135W, strain pre9, stronger effect = lower value 0.985 | locus YGR252W, strain gcn5, stronger effect = lower value 0.987 | locus YHR013C, strain ard1, stronger effect = lower value 0.964 | locus YHR027C, strain rpn1, stronger effect = lower value 0.98 | locus YHR030C, strain SLT2, stronger effect = lower value 1 and 0.975 | locus YHR079C, strain IRE1 (second series), stronger effect = lower value 0.99 | locus YHR079C, strain IRE1, stronger effect = lower value 0.971 | locus YHR094C, strain hxt1, stronger effect = lower value 0.978 | locus YHR129C, strain ARP1, stronger effect = lower value 1 | locus YHR142W, strain chs7, stronger effect = lower value 0.983 | locus YHR200W, strain rpn10, stronger effect = lower value 1 | locus YIL066C, strain RNR3, stronger effect = lower value 1.03 | locus YIL073C, strain SPO22, stronger effect = lower value 1.02 | locus YIL125W, strain kgd1, stronger effect = lower value 0.996 | locus YIR030C, strain dcg1, stronger effect = lower value 0.992 | locus YJL092W, strain hpr5, stronger effect = lower value 0.987 | locus YJL095W, strain BCK1 (second series), stronger effect = lower value 0.971 | locus YJL095W, strain BCK1, stronger effect = lower value 1.06 and 1.01 | locus YJL115W, strain asf1, stronger effect = lower value 0.977 | locus YJL129C, strain trk1, stronger effect = lower value 0.967 | locus YJL134W, strain LCB3, stronger effect = lower value 0.993 | locus YJL154C, strain vps35, stronger effect = lower value 0.979 | locus YJL164C, strain tpk1, stronger effect = lower value 0.98 | locus YJL166W, strain qcr8, stronger effect = lower value 0.982 | locus YJL168C, strain set2, stronger effect = lower value 0.993 | locus YJL187C, strain SWE1 (second series), stronger effect = lower value 1.02 | locus YJL187C, strain SWE1, stronger effect = lower value 0.994
